{"source": "PubChem BioAssay AID372", "about": "(MTDP, 2006)", "note": "Screen size: about 100,000 compounds; about 770 (0.77%) were called active. The sample holds actives, similar compounds and a random draw of the others, so the mix is not that of the screen. No stated cut-off is given here; in the data, active means inhibition above about 50%; inactive means the rest."}
{"target": "Gag-Pol polyprotein (Human immunodeficiency virus type 1 group M subtype B (isolate HXB2)) (UniProt P04585)", "experiment": "RNase H inhibition, HIV 1 Gag Pol polyprotein, FRET biochemical assay, screening (AID 372)", "conditions": "HIV-1 RT RNase H, FRET RNA/DNA substrate fluorescence; at 10 µM; hits give high values"}
{"compound": "CCn1c2ccccc2c2ccc(-c3nn(-c4ccccc4)cc3C=O)cc21", "inhibition": "11% (inactive)"}
{"compound": "Cc1ccc(/C=C2\\C(=O)NC(=S)N(c3ccc(Br)cc3C)C2=O)o1", "inhibition": "24% (inactive)"}
{"compound": "Cc1ccc(S(=O)(=O)/N=C/c2ccc(F)cc2)cc1", "inhibition": "0% (inactive)"}
{"compound": "CC1=C(C(=O)OC2CCCCCC2)C(c2ccccc2I)NC(=O)N1C", "note": "(stereo not drawn)", "inhibition": "52% (active)"}
{"compound": "CCN(CC)c1ccc(NS(=O)(=O)c2ccc(Cl)cc2)cc1", "inhibition": "28% (inactive)"}
{"compound": "O=C(N/N=C/c1cc([N+](=O)[O-])ccc1O)c1ccc(O)c(O)c1", "inhibition": "35% (inactive)"}
{"compound": "COc1ccc(C(=O)NC(=S)Nc2ccc(-c3nc4ccc(C)cc4o3)cc2)cc1[N+](=O)[O-]", "inhibition": "54% (active)"}
{"compound": "COc1cc(/C=c2/sc3nc4c(C)c(C)ccc4n3c2=O)cc(OC)c1OC(C)=O", "inhibition": "8% (inactive)"}
{"compound": "CC1=NN(c2ccc(S(N)(=O)=O)cc2)C(=O)/C1=C\\c1ccc(-c2cccc(Cl)c2C)o1", "inhibition": "67% (active)"}
{"compound": "CCOc1cc(/C=C(/C#N)C(=O)Nc2ccc(O)cc2)ccc1OC", "inhibition": "8% (inactive)"}
{"compound": "Cc1cc(C)c2oc(-c3cccc(NC(=O)Cc4ccc(Cl)cc4)c3)nc2c1", "inhibition": "25% (inactive)"}
{"compound": "Cc1cc(Cl)ccc1OC(=O)c1ccc(Cl)cc1", "inhibition": "51% (active)"}
{"compound": "C=CCN1C(=O)/C(=C\\c2ccc(-c3ccc([N+](=O)[O-])cc3)o2)SC1=S", "inhibition": "4% (inactive)"}
{"compound": "O=C(Nc1ccc(-c2cnc(-c3ccc(NC(=O)c4ccccc4)cc3)nc2)cc1)c1ccccc1", "inhibition": "0% (inactive)"}
{"compound": "COc1ccc(-c2n[nH]c(=S)n2N=Cc2ccc(-c3ccccc3)cc2)cc1", "inhibition": "45% (inactive)"}
{"compound": "NS(=O)(=O)c1ccc(Nc2nc(-c3ccccn3)cs2)cc1", "inhibition": "3% (inactive)"}
{"compound": "COc1ccc2c(c1)c(/C=C/c1nc3ccccc3c(=O)n1-c1ccccc1[N+](=O)[O-])c(C)n2C", "inhibition": "1% (inactive)"}
{"compound": "O=C1NC(=S)NC(=O)C1=Cc1cccn1-c1ccc(Cl)cc1", "inhibition": "11% (inactive)"}
{"compound": "COc1ccc(C(NC(=O)C(C)C)c2ccc3cccnc3c2O)cc1OC", "note": "(stereo not drawn)", "inhibition": "5% (inactive)"}
{"compound": "O=C1NC(=O)N(c2cccc(F)c2)C(=O)/C1=C/c1cccn1-c1ccc(Cl)cc1", "inhibition": "59% (active)"}
{"compound": "CCOC(=O)c1c(NC(=O)c2cc(-c3ccccc3)nc3ccccc23)sc(C(N)=O)c1C", "inhibition": "24% (inactive)"}
{"compound": "O=C(Nc1ccc2oc(-c3cccc(Cl)c3)nc2c1)c1sc2ccccc2c1Cl", "inhibition": "20% (inactive)"}
{"compound": "Cc1ccc(S(=O)(=O)c2nc(N)sc2Cl)cc1", "inhibition": "30% (inactive)"}
{"compound": "CCc1ccc(-c2nc3cc(NC(=O)c4ccc(C)c([N+](=O)[O-])c4)ccc3o2)cc1", "inhibition": "35% (inactive)"}
{"compound": "Cc1ccc(OCCCNC(C)(C)C)c(C(C)(C)C)c1", "inhibition": "62% (active)"}
{"compound": "C=CCn1cc(/C=c2\\sc3n(c2=O)C(c2ccc(OC)cc2)C(C(=O)OCC)=C(C)N=3)c2ccccc21", "note": "(stereo not drawn)", "inhibition": "15% (inactive)"}
{"compound": "O=C(CSCc1ccccc1Cl)Nc1cccc(Br)c1", "inhibition": "17% (inactive)"}
{"compound": "COc1cc(/C=C2/C(=O)NC(=O)N(Cc3ccco3)C2=O)ccc1OCC(N)=O", "inhibition": "0% (inactive)"}
{"compound": "CC1(C)CC(=O)c2cc(C(=O)NCc3ccccc3)c(=O)n(-c3ccccc3)c2C1", "inhibition": "15% (inactive)"}
{"compound": "CC1=C(C(=O)OC2CCCCC2)C(c2ccccc2[N+](=O)[O-])C2=C(CCCC2=O)N1", "note": "(stereo not drawn)", "inhibition": "10% (inactive)"}
{"compound": "CCOc1ccc(N(CC(=O)NC(C)CC)S(=O)(=O)c2ccc(Br)cc2)cc1", "note": "(stereo not drawn)", "inhibition": "5% (inactive)"}
{"compound": "O=C(/C=C/c1ccccc1)Nc1ccc(-c2nc3cc(NC(=O)/C=C/c4ccccc4)ccc3[nH]2)cc1", "inhibition": "72% (active)"}
{"compound": "O=S(=O)(N=C1C(Cl)=C(Cl)C(=NS(=O)(=O)c2ccccc2)C(Cl)=C1Cl)c1ccccc1", "inhibition": "31% (inactive)"}
{"compound": "O=C(N/N=C/c1ccc(Cl)c([N+](=O)[O-])c1)c1cc(O)cc(O)c1", "inhibition": "3% (inactive)"}
{"compound": "Cc1ccnc(NS(=O)(=O)Cc2ccccc2)c1", "inhibition": "3% (inactive)"}
{"compound": "COc1ccc(O)c(CN2CCCCC2)c1", "inhibition": "4% (inactive)"}
{"compound": "CC(C)(C)c1cc(CCC(=O)NCCN2C(=O)c3ccccc3C2=O)cc(C(C)(C)C)c1O", "inhibition": "2% (inactive)"}
{"compound": "Cc1cccc(CSCc2nnc(NC(=O)Nc3ccc(Cl)cc3)s2)c1", "inhibition": "31% (inactive)"}
{"compound": "CCCCNCCCCOc1ccccc1C(C)(C)C", "inhibition": "8% (inactive)"}
{"compound": "O=C(/C=C/c1ccc(Cl)cc1)Nc1ccc(-c2nc3ccccc3o2)c(O)c1", "inhibition": "20% (inactive)"}
{"compound": "CCCOC(=O)c1c(NC(=O)Cc2ccc(OC)cc2)sc2c1CCCC2", "inhibition": "40% (inactive)"}
{"compound": "O=C(/C=C\\c1ccc(-c2cc(Cl)ccc2Cl)o1)c1ccccc1", "inhibition": "40% (inactive)"}
{"compound": "O=C1CC(c2ccc(Cl)cc2)CC2=C1C(c1ccccc1F)Nc1ccccc1N2", "note": "(stereo not drawn)", "inhibition": "0% (inactive)"}
{"compound": "COc1ccc(NC(=O)c2nn3c(C(F)(F)F)cc(-c4ccco4)nc3c2Cl)c(OC)c1", "inhibition": "13% (inactive)"}
{"compound": "O=C(COc1ccccc1Br)Nc1ccc(Cl)c(Cl)c1", "inhibition": "20% (inactive)"}
{"compound": "Cc1cc(/C=N/NC(=O)c2cc(Br)c(O)c(Br)c2)c(C)n1-c1cccc([N+](=O)[O-])c1", "inhibition": "15% (inactive)"}
{"compound": "O=C(/C=C/c1ccc(-c2ccccc2[N+](=O)[O-])o1)Nc1ccc(-c2nc3ncccc3o2)cc1", "inhibition": "16% (inactive)"}
{"compound": "Cc1ccc(/C=C2\\SC(=S)N(CCC(=O)Nc3cc(Cl)ccc3O)C2=O)cc1", "inhibition": "10% (inactive)"}
{"compound": "CCOc1ccc(-n2sc3c(c2=S)-c2ccc(OC)cc2NC3(C)C)cc1", "inhibition": "2% (inactive)"}
{"compound": "COc1cc([N+](=O)[O-])ccc1NC(=S)NC(=O)/C=C/c1ccccc1", "inhibition": "12% (inactive)"}
{"compound": "O=C1NC(=O)N(c2ccccc2)C(=O)/C1=C\\c1ccc(-c2ccc([N+](=O)[O-])cc2)o1", "inhibition": "7% (inactive)"}
{"compound": "COc1ccc(-c2c(C#N)c(N)nc(SCC(=O)OCc3ccccc3)c2C#N)cc1", "inhibition": "15% (inactive)"}
{"compound": "Cc1ccc(OCCOc2cccc(/C=C3\\SC(=S)NC3=O)c2)c(C)c1", "inhibition": "40% (inactive)"}
{"compound": "COc1cc(/C=C2\\C(=O)N(c3ccc(S(N)(=O)=O)cc3)N=C2C)cc(Br)c1OCc1ccccc1", "inhibition": "16% (inactive)"}
{"compound": "CCCCn1c(O)c(/C=C2\\C=Nc3ccccc32)c(=O)[nH]c1=O", "inhibition": "25% (inactive)"}
{"compound": "COc1cc(C2NC(=O)NC(C)=C2C(=O)OCc2ccc3c(c2)OCO3)cc(OC)c1OC", "note": "(stereo not drawn)", "inhibition": "9% (inactive)"}
{"compound": "COc1cc(/C=N\\NC(=O)C2COc3cc4ccccc4cc3O2)ccc1OCc1ccccc1", "note": "(stereo not drawn)", "inhibition": "14% (inactive)"}
{"compound": "Cc1cccc(-n2c(C)cc(/C=N/NC(N)=O)c2C)c1", "inhibition": "29% (inactive)"}
{"compound": "Cc1ccc(OCC(=O)Nc2cc(C(F)(F)F)cc(C(F)(F)F)c2)cc1C", "inhibition": "0% (inactive)"}
{"compound": "COc1ccc(N(CC(=O)Nc2cccc(OC)c2)S(=O)(=O)c2ccc(C)cc2)cc1", "inhibition": "16% (inactive)"}
{"compound": "COc1cccc(C(=O)Nc2ccc(-c3ccc(NC(=O)c4cccc(OC)c4)cc3)cc2)c1", "inhibition": "2% (inactive)"}
{"compound": "O=C(NC(=S)Nc1cc(-c2nc3ccccc3o2)ccc1Cl)c1ccccc1Br", "inhibition": "9% (inactive)"}
{"compound": "CCOC(=O)C(N)CSC1CC(=O)N(c2ccc(Cl)c(Cl)c2)C1=O", "note": "(stereo not drawn)", "inhibition": "7% (inactive)"}
{"compound": "O=C(NN1CCOCC1)c1ccc(Br)cc1", "inhibition": "2% (inactive)"}
{"compound": "COc1ccc(OC)c(N(CC(=O)Nc2ccccc2F)S(C)(=O)=O)c1", "inhibition": "8% (inactive)"}
{"compound": "CCOC(=O)c1c(NC(=O)COc2ccc(Cl)cc2)sc2c1CCN(C(=O)OCC)C2", "inhibition": "38% (inactive)"}
{"compound": "O=C(NCc1ccco1)c1ccc(Cl)cc1", "inhibition": "0% (inactive)"}
{"compound": "O=C(/C=C/c1ccco1)Nc1nc(-c2ccc(Br)cc2)cs1", "inhibition": "15% (inactive)"}
{"compound": "CC(=O)c1cccc(NC(=O)/C(=C/c2ccc(Br)cc2)NC(=O)c2ccccc2)c1", "inhibition": "6% (inactive)"}
{"compound": "O=c1oc2ccccc2cc1-c1csc(-c2ccc(O)cc2)n1", "inhibition": "43% (inactive)"}
{"compound": "CCOC(=O)C1=C(C)N=c2s/c(=C\\c3ccc(-c4cc(C)c(C)c([N+](=O)[O-])c4)o3)c(=O)n2C1c1ccccc1", "note": "(stereo not drawn)", "inhibition": "46% (inactive)"}
{"compound": "CCOC(=O)C1=C(O)/C(=C/c2ccc(O)c(OC)c2)SC1=Nc1ccccc1", "inhibition": "50% (active)"}
{"compound": "O=c1nc(/C=C/c2ccc(-c3ccc(Cl)c([N+](=O)[O-])c3)o2)cc(C(F)(F)F)[nH]1", "inhibition": "54% (active)"}
{"compound": "COC(=O)c1ccc(COc2ccc3c(c2)oc(=O)c2cc(OC)ccc23)cc1", "inhibition": "59% (active)"}
{"compound": "Cc1ccc2nc(-c3ccc(NC(=S)NC(=O)c4ccccc4)cc3)sc2c1", "inhibition": "6% (inactive)"}
{"compound": "COc1ccc(-c2nc(-c3ccccn3)no2)cc1OC", "inhibition": "10% (inactive)"}
{"compound": "CCOC(=O)C1=C(C)NC2=C(C(=O)CC(c3ccc(OC)cc3)C2)C1c1ccc(O)cc1", "note": "(stereo not drawn)", "inhibition": "11% (inactive)"}
{"compound": "O=c1[nH]c(-c2ccncc2)nc2ccccc12", "inhibition": "68% (active)"}
{"compound": "O=C(CSc1nc2ccccc2s1)NC1CCCCC1", "inhibition": "0% (inactive)"}
{"compound": "CN1C(=O)/C(=C/c2ccc(O)c(O)c2)SC1=S", "inhibition": "83% (active)"}
{"compound": "CCOC(=O)C1=C(C)N=c2s/c(=C\\c3ccc(OCc4cccc5ccccc45)c(OC)c3)c(=O)n2C1c1ccc(OC)cc1", "note": "(stereo not drawn)", "inhibition": "14% (inactive)"}
{"compound": "Cc1ccc(C(=O)Nc2ccc(Nc3ccccc3)cc2)cc1[N+](=O)[O-]", "inhibition": "15% (inactive)"}
{"compound": "O=C(NC(=S)Nc1cccc(-c2nc3cc(Cl)cc(Cl)c3o2)c1)c1ccc(Cl)cc1", "inhibition": "11% (inactive)"}
{"compound": "CC(CCC(=O)Nc1nc2ccccc2s1)CC(=O)Nc1nc2ccccc2s1", "note": "(stereo not drawn)", "inhibition": "15% (inactive)"}
{"compound": "COc1ccc(C2CC(=O)C3=C(C2)Nc2ccccc2NC3c2c(F)cccc2Cl)cc1", "note": "(stereo not drawn)", "inhibition": "24% (inactive)"}
{"compound": "COc1ccccc1C1NC(=S)NC(C)=C1C(C)=O", "note": "(stereo not drawn)", "inhibition": "5% (inactive)"}
{"compound": "COc1ccccc1/C=C/C(=O)c1c(-c2ccccc2)c2cc(C)ccc2[nH]c1=O", "inhibition": "59% (active)"}
{"compound": "CCOc1ccc(/C=C(/C#N)c2nc3ccccc3[nH]2)cc1OC", "inhibition": "0% (inactive)"}
{"compound": "CN1C(=O)C(=Cc2ccc(I)o2)C(=O)N(C)C1=S", "inhibition": "21% (inactive)"}
{"compound": "Clc1ccc(Nc2nc(Nc3ccc(Cl)cc3)nc(N3CCOCC3)n2)cc1", "inhibition": "11% (inactive)"}
{"compound": "c1ccc(CCCN2CCN(Cc3cccnc3)CC2)cc1", "inhibition": "5% (inactive)"}
{"compound": "Cc1ccccc1-c1nc2c3c4c(sc3ncn2n1)CCCCC4", "inhibition": "8% (inactive)"}
{"compound": "O=C(c1c(Cl)cccc1Cl)N1CCN(c2ccc(F)cc2)CC1", "inhibition": "54% (active)"}
{"compound": "COc1ccc(C(=O)NC(=S)Nc2ccc3nn(-c4ccccc4)nc3c2)cc1[N+](=O)[O-]", "inhibition": "56% (active)"}
{"compound": "Cc1cccc(C)c1NC(=O)c1ccc(N(C)S(=O)(=O)c2ccccc2)cc1", "inhibition": "57% (active)"}
{"compound": "Nc1ccc(-c2nc3cc(Cl)cc(Cl)c3o2)cc1", "inhibition": "22% (inactive)"}
{"compound": "NC(N)=N/N=C/c1ccccc1OS(=O)(=O)c1ccccc1", "inhibition": "0% (inactive)"}
{"compound": "N#C/C(=C\\c1cccc(Br)c1)c1nc(-c2cccc([N+](=O)[O-])c2)cs1", "inhibition": "22% (inactive)"}
